Screening data: PubChem, National Center for Advancing Translational Sciences (NCATS)
LMNA splice mod: qHTS Assay for Modulators of Lamin A Splicing. HeLa LMNA splicing GFP/RFP minigene ratio, 48 h. Potency, µM (top dose mostly 46.1 µM), usual class: inhibitors. 0.01% of 200,000 active; active = well fitted inhibition curve with a large enough effect in the signal ratio, with a control signal flat, not every such curve was filed as active; inconclusive = small, poorly fitted or top-dose-only effect, or effect the other way, or a change in a side signal; the % refers to the signal ratio
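S3 HeLa cells stably expressing lamin A-EGFP splicing minigene plus DsRed2, 600 cells/well, 48 h compound exposure at 37C. Laser-scanning cytometry; analysed as GFP (500-530 nm)/RFP (575-640 nm) total intensity ratio; 0.5% DMSO vehicle.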
ALOX12 inhib: qHTS Assay for Inhibitors of 12-hLO (12-human lipoxygenase); Polyunsaturated fatty acid lipoxygenase ALOX12 (Homo sapiens), P18054; purified 12-hLO, xylenol orange hydroperoxide absorbance; Potency, µM (top dose mostly 57.1 µM), hits mostly inhibitors; 0.12% of 150,000 active; active = well fitted inhibition curve with a large enough effect; inconclusive = small, poorly fitted or top-dose-only effect; also: nearly all actives have a fitted effect of over 55% in size
Target sequence (P18054 whole entry, looked up): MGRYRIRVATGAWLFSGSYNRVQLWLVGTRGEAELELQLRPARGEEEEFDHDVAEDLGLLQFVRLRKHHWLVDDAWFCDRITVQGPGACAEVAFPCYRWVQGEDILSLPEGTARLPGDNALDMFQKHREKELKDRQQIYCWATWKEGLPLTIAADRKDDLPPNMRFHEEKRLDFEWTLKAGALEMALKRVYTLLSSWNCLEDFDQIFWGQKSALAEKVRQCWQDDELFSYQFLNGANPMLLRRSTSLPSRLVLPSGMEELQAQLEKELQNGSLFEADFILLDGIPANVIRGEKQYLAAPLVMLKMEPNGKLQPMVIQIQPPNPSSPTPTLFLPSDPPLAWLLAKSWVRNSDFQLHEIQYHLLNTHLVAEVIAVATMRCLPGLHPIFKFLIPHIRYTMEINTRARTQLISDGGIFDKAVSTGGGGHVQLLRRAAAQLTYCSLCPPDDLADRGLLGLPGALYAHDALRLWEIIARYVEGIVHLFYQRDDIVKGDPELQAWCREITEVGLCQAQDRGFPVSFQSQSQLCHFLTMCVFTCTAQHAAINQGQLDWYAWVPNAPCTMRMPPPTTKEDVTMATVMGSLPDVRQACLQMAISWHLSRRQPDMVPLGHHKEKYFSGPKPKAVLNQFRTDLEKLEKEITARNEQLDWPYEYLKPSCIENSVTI
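Purified human 12hLO (150 nM final) was preincubated with compounds for 15 min at room temperature in 25 mM Hepes pH 7.0, 0.01% Triton X-100, then reacted with 40 uM arachidonic acid for 30 min. Hydroperoxide was detected with ferrous iron/xylenol orange.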
ALDH1A1 block: qHTS Assay for Inhibitors of Aldehyde Dehydrogenase 1 (ALDH1A1). AID 1030, 2008. 7.3% of 220,000 active. Potency, µM (series often up to 75.3 µM), actives largely listed as inhibitors. Purified ALDH1A1, NADH fluorescence, propionaldehyde substrate
PNC assembly inh: High Content Assay for Compounds that inhibit the Assembly of the Perinucleolar Compartment; PC3M PTB-GFP, PNC prevalence imaging, 16 h; active compounds read low; activity change (PNC), negative = inhibition, % at 10 µM; 3.1% of 140,000 active;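 active = readout at or below -70, meaning at least 70% loss of cells showing the perinucleolar compartment, a nuclear body marking cancer cells; inconclusive = readout between -30 and a set limit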
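PC3M cells stably expressing PTB-GFP, 750–1000 cells/well, treated 16 h at 37 °C with compound (23 nl of library stock), in duplicate. After paraformaldehyde fixation and Hoechst stain, imaged at 20x; PNC prevalence scored by image analysis.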
HPGD block: qHTS Assay for Inhibitors of HPGD (15-Hydroxyprostaglandin Dehydrogenase) | Potency, µM, usual class: inhibitors | purified HPGD, NADH fluorescence kinetic, PGE2 substrate | 4.3% of 150,000 active | 15-hydroxyprostaglandin dehydrogenase [NAD(+)] (Homo sapiens), P15428
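20 nM HPGD preincubated 15 min at room temperature with compound in 50 mM Tris-HCl pH 8, 0.01% Tween 20. Started with 1 mM NAD+ and 30 uM prostaglandin E2; NADH fluorescence (360/450 nm) read 5 times over 30-s intervals, last minus first.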
Hits are given with their value; i = inactive; ? = inconclusive; nt = no result given; ! = not confirmed by another sample; [ ] = another dose, or the depositor's remark. Most compounds without a hit are left out; they make up all but 10% or so of the library. Unless noted, calls follow the shape of the dose curve; as a rule, active = well fitted inhibition curve with a large enough effect (not every such curve was filed as active); inconclusive = small, poorly fitted or top-dose-only effect, or another doubt; inactive = no such curve, though single readings can be large or run the other way.

SMILES	LMNA splice mod	ALOX12 inhib	ALDH1A1 block	PNC assembly inh	HPGD block
Nc1cc(N)nc(SCC(=O)N2CCN(C(=O)c3ccco3)CC2)n1	i	i	?	i	i
O=C(CSc1nnc(-c2cccs2)o1)N1CCOCC1	i	i	i	i	i
O=C(CN1CCOCC1)Nc1ccc(C2CCCCC2)cc1	i	i	25µM	i	16µM
CC1CCCCN1c1nc2nonc2nc1N1CCCCC1C (stereo unspecified)	i	i	2.2µM	?	i
COC(=O)C1=C(C)N(Cc2ccc(OC)cc2)C(=O)/C1=C\c1ccco1	nt	nt	i	nt	nt
CC(=O)c1cc(-c2ccccc2)n(CC(=O)NCCc2ccc(C)cc2)c1C	i	nt	nt	nt	nt
CC1CCCCN1c1cc2c(cc1F)c(=O)c(S(=O)(=O)c1ccccc1)cn2Cc1ccccc1 (stereo unspecified)	i	nt	nt	nt	nt
Cc1nnsc1C(=O)NNc1ccc(C(C)C)cc1	i	nt	?	nt	nt
Cc1ccc(S(=O)(=O)N[C@H](C(=O)N2CCC3(O)CCCCC3C2)c2ccccc2)cc1 (stereo partly specified)	i[0.0737 µM]	i	?	i	i
Cc1ccc(NC(=O)N2CCN(c3nnc(C)c4c(C)n(-c5ccccc5)nc34)CC2)c(Cl)c1	i	nt	nt	nt	nt
Clc1ccc(C2CC(c3ccco3)n3ncnc3N2)cc1Cl (stereo unspecified)	i	i	32µM	i	i
CCOc1c(Br)cc(CNc2ccc3c(c2)OCCO3)cc1OC	i	i	i	-98	?
COc1cc(NCCC(=O)O)c2ncccc2c1	nt	i[11.4 µM]	i[13.5 µM]	nt	i
Cc1ccc(C)c(S(=O)(=O)n2nc(C)c(S(=O)(=O)N3CCCCCC3)c2C)c1	i	nt	nt	nt	nt
O=C(CSc1nc2c([nH]c3ccccc32)c(=O)n1-c1ccccc1)N1CCc2ccccc21	i	nt	nt	nt	nt
CN(C)c1ccnc(NCc2ccccc2)c1C#N	i	i	?	?	14µM
CC(=O)Nc1ccc(S(=O)(=O)NCC(=O)OCC(=O)N2CCN(c3ccccc3)CC2)cc1	i	i	20µM	i	i
Cc1ccc(CC(=O)NCc2ccc(Cl)cc2)cc1	i	nt	?	nt	nt
CCn1nc(C(=O)NNC(=O)COc2ccccc2C)c2ccccc2c1=O	i	i	i	-113.4	i
COc1ccc(CCNC(=S)NC(=O)c2ccccc2)cc1OC	i[0.0737 µM]	14µM	?	-101	25µM
O=C(O)c1ccccc1-n1ncc2c1/C(=C/c1ccc(Cl)cc1)CC2	nt	nt	22.4µM	nt	nt
CC(C)(C)c1ccc(S(=O)(=O)NCC(=O)N2CCN(C(=O)c3ccco3)CC2)cc1	i	i	1.6µM	i	i
COc1cc(CNc2ccc(N3CCCC3)cc2)ccc1OCc1ccccc1	i	?	7.9µM	i	i
O=C(NNC(=S)Nc1ccc(Br)cc1Cl)c1ccncc1	i	i	18µM	?	i
Nc1ncnc2c1ncn2[C@@H]1O[C@@H](CO)[C@H](O)[C@@H]1O	nt	i	nt	nt	nt
SMILES	LMNA splice mod	ALOX12 inhib	ALDH1A1 block	PNC assembly inh	HPGD block
COc1ccccc1NS(=O)(=O)c1ccc(OC)c(OC)c1	i	i	i	i	i
CCOC(=O)c1ccc(Oc2nc(OC)nc(N(C)C)n2)cc1	i	i	i	-93	i
O=C(/C=C/c1ccc(-c2ccccc2)o1)c1ccccc1	?	i	i	i	3.5µM
Cc1ccc(Sc2ncccc2COC(=O)NC(C)C)cc1	i[9.22 µM]	nt	i	nt	nt
O=C(NCc1ccco1)c1cccs1	i	i	?	i	25µM
CCCCC/C=C\C/C=C\CCCCCCCC(=O)O	?	i	18µM!	nt	8.9µM!
COc1cc(-c2nc(S(=O)(=O)c3ccc(C)cc3)c(N3CCOCC3)o2)cc(OC)c1OC	i	i	1.12µM	?	i
CCOc1ccc(C(=O)c2cc([N+](=O)[O-])ccc2N2CCOCC2)cc1	?	i	i	?	i
CCc1nc(SCC(=O)N2CCN(C(=O)c3ccco3)CC2)c2c3c(sc2n1)CCCC3	?	i	28µM	i	i
CCCc1nn2c(=O)cc(COC(=O)c3cccc(NC(=O)c4ccc(OCC)cc4)c3)nc2s1	i	nt	nt	nt	nt
CCCCn1cc(S(=O)(=O)c2ccccc2)c(=O)c2cc(F)c(N3CCC(C)CC3)cc21	i	nt	nt	nt	nt
O=C(c1ccc(Cl)s1)N1CCCC1	i	i	?	i	7.9µM
Oc1ccccc1-c1cc(-c2cccc(F)c2)n[nH]1	?	?	i	?	i
COc1cc(C(=O)NC(=S)Nc2ccc3oc(=O)ccc3c2)cc(OC)c1OC	i	i	i	i	i
COc1ccc(OC)c(NC(=O)CSc2ncnc3c2cnn3-c2ccccc2Cl)c1	i	i	16µM	?	i
CCOC(=O)[C@@]12C[C@@H]1/C(=N/O)c1ccccc1O2	nt	i	i	nt	i
Cc1ccc(-n2c(O)c(C=Nc3ccccc3-c3n[nH]c(=S)[nH]c3=O)c3ccccc3c2=O)cc1C	nt	nt	3.5µM	nt	nt
CCO[C@@H]1OC(C(=O)NCc2ccccc2)=C[C@H](c2ccc3c(c2)OCO3)[C@H]1CCCO	nt	nt	14µM	nt	nt
Cn1c(CCNC(=O)c2ccco2)nc2cc(NC(=O)c3ccco3)ccc21	i	i	?	i	i
CCCCn1c(SC(C)C(N)=O)nc2cc(C(=O)OC)ccc2c1=O (stereo unspecified)	i	i	0.6µM	i	i
COc1ccccc1OCC(=O)NCc1ccco1	i	i	i	i	?
Cc1ccc(NC(=S)NCCc2ccc(S(N)(=O)=O)cc2)cc1C	i	i	?	-109	nt
COc1ccc2c(C)cc(SCc3c(C)noc3C)nc2c1	?	i	?	-111	?
CN1C(=S)SC(C)(C)C1/[N+]([O-])=C/c1cccnc1 (stereo unspecified)	i	i	i	?	i
NNc1nc2ccc(F)cc2s1	?	?	?	i	i
SMILES	LMNA splice mod	ALOX12 inhib	ALDH1A1 block	PNC assembly inh	HPGD block
COc1ccccc1C(=O)Nc1nnc(SCc2cc(=O)n3ccc(C)cc3n2)s1	i	nt	nt	nt	nt
CN(CCNC(=O)CCNC(=O)Cn1ccc2ccccc2c1=O)Cc1ccccc1	i	i	i	i	nt
NC1CONC1=O (stereo unspecified)	i	i	i	nt	i
CN1/C(=C\C(=O)CSc2nnc(NCc3ccccc3)s2)C(C)(C)c2ccccc21	?	i	i	i	i
N#C[C@H](Cc1ccc(O)cc1)c1ccc(O)cc1	nt	i	?	nt	i
C=CCn1c(NCCO)nc2sc3c(c2c1=O)CCC3	i	i	i	-114	i
CCOC(=O)C1=C(C)Nc2nc(SCC)nn2C1c1ccc(OC)cc1 (stereo unspecified)	i	i	?	i	i
CC1=NN(c2ccc(Cl)cc2)C(=O)C1	?	nt	0.63µM	nt	nt
